Here are results for 49 molecules from PubChem BioAssay AID2685 (National Center for Advancing Translational Sciences (NCATS), 2010).

Hit rate of the full screen: of about 320,000 compounds, about 2,100 (0.66%) were called active. Roughly 53% stayed inconclusive and do not appear here. This is one part of a sample in which actives are shown more often than they occur. Calls follow the shape of the dose curve; as a rule, active = well fitted inhibition curve with a large enough effect in the signal ratio, with a control signal flat (not every such curve was filed as active); inconclusive = small, poorly fitted or top-dose-only effect, or effect the other way, or a change in a side signal; inactive = flat fitted curve, though single readings scatter; the % refers to the signal ratio.
Potency is read from the fitted curve at half-maximal effect.

A short description of this assay: qHTS Assay for Lipid Storage Modulators in Drosophila S3 Cells.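 As to cell number change: cells counted by Cell Tracker Red CMTPX staining in the red channel.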 As to lipid storage change, negative = inhibition: % is scaled to controls: 0 for no effect and ±100 for the full control effect. As to conditions: BODIPY lipid droplet fluorescence, 18-24 h, cells fed with added oleic acid; cell number change: measured here: cell count max response; series mostly up to 46.1 µM; lipid storage change, negative = inhibition: at the top concentration. The gist of the method:
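Drosophila S3 cells got compounds at several concentrations plus oleic acid (400 uM solution). Laser-scanning cytometry with 488 nm excitation read lipid droplets at 500-530 nm and cells at 575-640 nm. Percent activity was relative to 20 uM Triacsin C.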
A general note: Quantitative high-throughput screening tests each substance at several concentrations.
In the case of `C/C(=N\NS(=O)(=O)c1ccc([N+](=O)[O-])cc1)c1c[nH]c2ccccc12`, the result was inactive and the cell number change is -0.495%. For the molecule `Cc1ccc(-c2nnc(SCC(=O)Nc3ccc(N4CCOCC4)cc3)o2)cc1`, the “lipid storage change, negative = inhibition” value is 13.5% (inactive) and the cell number change was -5.45%. For `O=c1c2cnn(-c3ccccc3)c2ncn1Cc1ccccn1`, in that order: 9.36% (inactive) and 26.2%. For `COc1ccc(/C=N/NC(=O)Cn2nc([N+](=O)[O-])cc2C)c(OC)c1OC`, in that order: -1.52% (inactive) and 15.6%.

On to `C=CCn1c(C)c(C(C)=O)c(N2CCCC2)nc1=S`, for which the “lipid storage change, negative = inhibition” value was 0.966% (inactive) and the cell number change is 0.195%. As for `CC(CC(=O)N1CCN(c2ccccc2)CC1)S(=O)(=O)c1ccc2c(c1)NC(=O)CS2` (stereo unspecified), the result was inactive and the cell number change was -1.91%. `COc1ccc(CN(CC(=O)NC2CCCC2)C(=O)CCC(=O)Nc2nc(C)cs2)cc1`: the Potency was 4.61 µM (active) and the cell number change was 2.99%.

With `CCCn1c(N)c(C(=O)CSc2nnc(C3CC3)n2Cc2ccccc2)c(=O)[nH]c1=O`, the “lipid storage change, negative = inhibition” value is -10.4% (inactive) and the cell number change is 7.78%. In the case of `COc1ccc(C2=CC(=O)C[C@H](c3ccc(F)cc3)C2)cc1F`, the outcome was inactive. On the same count and under the same terms, in the case of `CCOC(=O)C1CCN(CC(=O)c2c(C)[nH]c3ccccc23)CC1` it was “inactive”.

Take `CS(=O)(=O)Nc1cccc(C2=NN(S(=O)(=O)c3ccccc3)C(c3ccco3)C2)c1` (stereo unspecified): the “lipid storage change, negative = inhibition” value was 0.748% (inactive) and the cell number change was -5.75%. Turning to `CC(O)CNC12CC3CC(CC(C3)C1)C2` (stereo unspecified), the “lipid storage change, negative = inhibition” value was -12.7% (inactive). As to `CCSc1nc2c(c(=O)[nH]c(=O)n2C)n1CC(O)COc1ccccc1` (stereo unspecified), the outcome was inactive. As for `CCC(=O)N1CCN(c2ccc(NC(=O)c3ccc4c(c3)OCCO4)cc2)CC1`, the molecule was called inactive and the cell number change is 25.3%.

Take `COc1ccc(CNC(=O)COC(=O)c2cc3ccccc3o2)cc1`: the result was inactive. As to `CS(=O)(=O)N1CCC(C(=O)Nc2ccc(Cl)c(Cl)c2)CC1`, the “lipid storage change, negative = inhibition” value was 17.7% (inactive) and the cell number change was determined as -6.77%. Turning to `O=C(O)C(CCCCN1C(=O)c2ccccc2C1=O)N1C(=O)c2ccccc2C1=O` (stereo unspecified), the Potency was 29.1 µM (active) and the cell number change amounted to -7.36%. `CN(Cc1ccccc1)C(=O)COC(=O)c1ccc2ccccc2n1`: the “lipid storage change, negative = inhibition” value is 8.38% (inactive) and the cell number change is 15.9%.

For the molecule `Cc1ccc(OCCn2cc(C(=O)O)c3ccccc32)cc1`, the “lipid storage change, negative = inhibition” value was -6.41% (inactive) and the cell number change was found to be 6.58%.

Consider `Cc1cc(Cl)ccc1NC(=S)NCCCN1CCCC1=O`, for which the “lipid storage change, negative = inhibition” value is 18.7% (inactive) and the cell number change was 7.04%. As for `CCN1CCN(C(=S)c2ccc(Br)cc2)CC1`, the “lipid storage change, negative = inhibition” value is -3.85% (inactive) and the cell number change is -1.28%. Consider `Cc1ccccc1C(=O)Nc1nnc(SCC(=O)NCc2ccco2)s1`, for which the outcome was inactive and the cell number change came out at -7.23%. Take `Cc1cc(C)cc(N2CC(C(=O)Nc3cc(C)on3)CC2=O)c1` (stereo unspecified): the “lipid storage change, negative = inhibition” value is -6.62% (inactive) and the cell number change came to -8.97%.

Turning to `CC(=O)Nc1ccc(-n2c(C)nc(=O)c(-c3ccccc3)c2C)cc1`, the Potency was 13 µM (active) and the cell number change was 13.2%. For the molecule `Cc1c(/C=N/NC(=O)c2cc(Br)ccc2O)c(=O)n(C)c(=O)n1C`, the Potency was 5.8 µM (active) and the cell number change is -6.52%. `COc1cc(Cl)cc(C(=O)O)c1OCC(=O)O`: the “lipid storage change, negative = inhibition” value is 7.31% (inactive) and the cell number change is 3.53%. On to `CCOC(=O)N1CCN(C(=O)C2CCN(c3nnc(-n4cccc4)s3)CC2)CC1`, for which the “lipid storage change, negative = inhibition” value is -7.26% (inactive) and the cell number change was 29.4%. For `OCC1(CCc2ccccc2)CCN(Cc2ccccc2Cl)CC1`, the outcome was inactive and the cell number change was 4.39%.

Consider `CNC(=S)Nc1cc(C(=O)N2CCCC2)ccc1N1CCCC1`, for which the molecule was called inactive and the cell number change came to -7.02%. In the case of `C=CCc1ccc(OCCCCNC2CCCC2)c(OC)c1`, the cell number change is -17.8% and the lipid storage change, negative = inhibition is -10.2% [at 9.22 µM] (inactive). Turning to `CCOC(=O)N1CCN(S(=O)(=O)N2CCCC(C(=O)NCCc3ccc(OCC)c(OCC)c3)C2)CC1` (stereo unspecified), the Potency was 4.61 µM (active). With `COc1ccc([C@H]2CC(=O)C=C(c3ccc(OC)c(F)c3)C2)cc1`, the Potency is 0.731 µM (active) and the cell number change worked out at 1.81%. For the molecule `COc1ccc(OCCn2ccnc2)cc1`, the outcome was inactive and the cell number change is -2.55%. `CCOC(=O)Cn1c(=N)n(Cc2ccccc2F)c2ccccc21`: the Potency was 18.4 µM (active) and the cell number change is -1.47%.

On to `Cn1c(-c2ccc(F)cc2)cnc1NCc1ccc(F)cc1F`, for which the “lipid storage change, negative = inhibition” value is -14.7% (inactive) and the cell number change was found to be 25.6%. For `CC(C)c1ccc(OCC(=O)NC(C)c2ccccc2)cc1` (stereo unspecified), in that order: -29.5% (inactive) and -6.3%. With `NS(=O)(=O)c1ccc(CCNC(=O)CSc2ccc3ccccc3c2)cc1`, the “lipid storage change, negative = inhibition” value was 2.99% (inactive).

Consider `CCCC(C(=O)NCCC(C)C)N(Cc1ccccc1)C(=O)c1snc(C(N)=O)c1N` (stereo unspecified), for which the Potency was 3.66 µM (active) and the cell number change is -3.86%. In the case of `Cc1ccc(S(=O)(=O)N2CCC(C(=O)NCc3ccncc3)CC2)cc1`, the Potency is 18.4 µM (active) and the cell number change was 12.7%. Regarding `C[C@H](NC(=O)Nc1cccc(C(F)(F)F)c1)C(=O)O`, the “lipid storage change, negative = inhibition” value is 3.6% (inactive) and the cell number change is 14.7%. For `O=C(C1=C(O)C(=O)N(c2ncccn2)C1c1ccc(Cl)cc1)c1ccco1` (stereo unspecified), in that order: -11.9% (inactive) and 8.73%.

`Cc1cccc(CSC2=CS(=O)(=O)c3ccccc3N2)c1`: the “lipid storage change, negative = inhibition” value is 1.8% (inactive) and the cell number change amounted to 2.06%. For `O=C(O)c1cccc(NC(=S)NC(NC(=O)c2cccc([N+](=O)[O-])c2)C(Cl)(Cl)Cl)c1` (stereo unspecified), in that order: -6.68% (inactive) and -10.1%. As for `Cc1nc(C)c(C(=O)NCCC(c2ccccc2)c2ccccc2)o1`, the “lipid storage change, negative = inhibition” value was -5.08% (inactive) and the cell number change was found to be -16.5%. For `COc1ccc(CN2CCN(Cc3cc4ccccc4o3)CC2CCO)c(F)c1` (stereo unspecified), the “lipid storage change, negative = inhibition” value was 24.4% (inactive) and the cell number change worked out at 5.21%.

Turning to `CCOC(=O)c1ccc(NC(=O)c2nc[nH]c2C(=O)N[C@@H](CC(C)C)C(=O)OC(C)(C)C)cc1`, the “lipid storage change, negative = inhibition” value was -1.73% (inactive) and the cell number change is -3.92%. With `CCN(CC)c1ccc(/C=N/NC(=S)NC)c(O)c1`, the “lipid storage change, negative = inhibition” value is -4.58% (inactive) and the cell number change is 2.22%.

As for `Cc1cc(Nc2ccc(Cl)cc2)nc(-c2ccccc2O)n1`, the “lipid storage change, negative = inhibition” value is -7.33% (inactive) and the cell number change came out at 25.5%. Take `CN1CCCC(C(=O)C(C#N)c2ccccc2)C1` (stereo unspecified): the Potency is 29.1 µM (active) and the cell number change is -21.6%.
